Inconclusive results are not listed. Entries that show only a call come without a potency. Activity calls are given as the source filed them. The call rests on the fitted dose curve.

Beta-2 adrenergic receptor (Homo sapiens), sequence (P07550 whole entry, looked up): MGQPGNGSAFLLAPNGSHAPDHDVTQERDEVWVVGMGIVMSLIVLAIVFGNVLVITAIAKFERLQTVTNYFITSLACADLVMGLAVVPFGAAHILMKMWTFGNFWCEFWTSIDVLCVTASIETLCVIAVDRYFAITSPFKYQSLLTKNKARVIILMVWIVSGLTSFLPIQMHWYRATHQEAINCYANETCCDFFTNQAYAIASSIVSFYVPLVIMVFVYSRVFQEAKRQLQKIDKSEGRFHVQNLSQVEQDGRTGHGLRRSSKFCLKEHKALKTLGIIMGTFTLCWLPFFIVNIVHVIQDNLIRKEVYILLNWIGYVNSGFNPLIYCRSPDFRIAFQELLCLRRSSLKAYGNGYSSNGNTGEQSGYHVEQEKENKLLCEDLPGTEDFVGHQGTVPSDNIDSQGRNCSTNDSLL

The test has as its target Beta-2 adrenergic receptor (Homo sapiens) (UniProt P07550). In words: Adrenergic beta2 receptor (ADRB2) small molecule antagonists, cell-based qHTS assay (AID 1963592). Further: nearly all actives have a fitted effect of over 50% in size. As to conditions: CHO-ADRB2 cells, isoproterenol-stimulated cAMP HTRF ratio, 0.5 h; series mostly up to 92.4 µM. The text has this:
U.S. Tox21 Program National Center for Advancing Translational Sciences [NCATS] Division of Preclinical Innovation [DPI] U.S. Environmental Protection Agency [EPA] National Institutes of Environmental Health Sciences [NIEHS] National Toxicology Program [NTP] U.S. Food and Drug Administration [FDA] Tox21 Assay Overview: Beta adrenergic receptors (Beta-ARs) belong to the G-protein coupled receptor (GPCR) superfamily, includes three subtypes - beta1, beta2, and beta3. Beta1-AR is the predominant receptor subtype expressed in the heart, and beta2-AR is expressed in the kidney, lung, blood vessel and in the heart, and beta3 is found in the adipocytes. Beta1 and 2 ARs couple to Gs protein and elevate cyclic adenosine mono phosphate (cAMP), which activates protein kinase A and leads to the downstream signaling responsible for the physiological actions. Beta-AR agonists or antagonists are the most prescribed therapeutic agents for heart failure and asthma, and these were one of the first target receptors for the rational drug design. Tox21 10K compound library was screened using the cAMP-Gs dynamic assay (Cisbio Bioassays, Shelton, CT) to identify agonists/antagonists of the Gs-coupled human adrenergic, beta2 receptor (ADRB2) in the CHO-ADRB2 cell line (Codex BioSolutions, Inc. Gaithersburg, MD), which stably over-expresses ADRB2. The principle of cAMP-Gs dynamic assay is based on HTRF technology, which facilitates the fluorescence resonance energy transfer (FRET) between donor Europium cryptate and acceptor d2-labeled cAMP. The cAMP generated within cells competes with the red acceptor, d2-labled cAMP, for binding to the monoclonal anti-cAMP-cryptate (Europium donor). An increase in intracellular cAMP leads to the disruption of FRET signal, and the signal is inversely proportional to the cAMP concentration. Propranolol HCl (Sigma-Aldrich, St. Louis, MO) was used as a positive control in the screening.
Tox21 Assay Protocol Summary: CHO-ADRB2 cells were dispensed at 1,000/well in 4uL assay medium into white/solid 1536-well plates (Greiner Bio-One North America Inc., Monroe, NC) using a Multidrop Combi dispenser (ThermoFisher Scientific, Waltham, MA). The assay plates were incubated at 37C and 5% CO2 for an overnight (18-20hr). Then positive control and test compounds dissolved in DMSO were transferred to the assay plates at 23nL using a Pintool station (Wako, San Diego, CA). Following the compound and positive control transfer, 1uL agonist-stimulation mix containing 1nM Isoproterenol HCl, 100uM IBMX and 25uM Ro-20-1724 was added to each well of the assay plates using BioRAPTR Flying Reagent Dispenser (FRD, Beckman Coulter, Brea, CA). The assay plates were incubated at room temperature for 0.5hr. Then 2.5ul each d2-labled cAMP and anti-cAMP-cryptate solutions were added separately to each well of the assay plates using an FRD and the assay plates were incubated at room temperature for 1hr. The fluorescence signal was measured at two different wavelengths (665nm and 615nm) using an Envision plate reader (Perkin Elmer, Shelton, CT). Data were expressed as the ratio of 665 nm/615 nm.
A general note: In qHTS, concentration-response curves come from the screen itself.
Take `CC(=O)Oc1c(C)c(C)c2c(c1C)CC[C@@](C)(CCC[C@H](C)CCC[C@H](C)CCCC(C)C)O2`: the Potency entry was “inactive”. Next, `O=NO`: “inactive”. The entry for `CCCCCCCCCCCCc1ccccc1O` is “inactive”. Next, `CCCCNC(N)=O`: “inactive”; `CN(C)CCOC(=O)COc1ccc(Cl)cc1`: “inactive”; `CCCCCC1=CCCC1=O`: “inactive”. As to `c1ccc2c(c1)[nH]c1ccccc12`, the Potency result is “inactive”. Next, `C=C(C)C(N)=O`: “inactive”; `C[C@]12C=CC(=O)C=C1CC[C@H]1[C@@H]3C[C@@H](O)[C@](O)(C(=O)CO)[C@@]3(C)C[C@H](O)[C@@]12F`: “inactive”; `Cc1c(C(N)=O)cc([N+](=O)[O-])cc1[N+](=O)[O-]`: “inactive”. Next, `CCCCCCCCCCCCS`: “inactive”; `CCCCCCC=O`: “inactive”; `CC1=C(/C=C/C(C)=C/C=C/C(C)=C/C(=O)O)C(C)(C)CCC1`: “inactive”.

Turning to `Cc1[nH]c(=O)c(C#N)cc1-c1ccncc1`, the Potency result is “inactive”. As for `C=CCOC(=O)C(=C)C`, the Potency result is “inactive”. The entry for `O=c1cc[nH]c(=S)[nH]1` is “inactive”. For `CC(=O)Nc1ccc(C(=O)O)cc1`, the Potency result is “inactive”.

With `c1ccc2c(c1)ccc1cc3c(ccc4ccccc43)cc12`, the Potency result was “inactive”. For `CCCCCCCCCCCCCO`, the Potency result is “inactive”. The entry for `O=C(O)CCCC(=O)O` is “inactive”; for `c1cc(-c2ccncc2)ccn1` it is “inactive”; for `Cc1ccc(N)c([N+](=O)[O-])c1` it is “inactive”. Next, `CCCCCCCCC`: “inactive”. Next, `CC[C@H](C)C(=O)O[C@H]1C[C@@H](C)C=C2C=C[C@H](C)[C@H](CC[C@@H]3C[C@@H](O)CC(=O)O3)[C@H]21`: “inactive”; `O=C(OCc1ccccc1)c1ccccc1O`: “inactive”; `CCCCCCCCCCCCCC[N+](C)(C)Cc1ccccc1`: “inactive”. Turning to `COCCCN`, the Potency entry is “inactive”. Take `COc1ccc(C(Cl)=C(c2ccc(OC)cc2)c2ccc(OC)cc2)cc1`: the Potency result is “inactive”.

As to `CC(=O)CC/C=C(\C)CCC=C(C)C`, the Potency result was “inactive”. Next, `O=Cc1ccccc1O`: “inactive”; `CC/C=C(\C(=O)N[C@@H]1C(=O)N2C(C(=O)OCOC(=O)C(C)(C)C)=C(COC(N)=O)CS[C@H]12)c1csc(N)n1`: “inactive”; `O=C(OCc1ccccc1)c1ccccc1`: “inactive”. Next, `CCCC[P+](CCCC)(CCCC)CCCC`: “inactive”. With `CC(=O)c1ccc(O)cc1`, the Potency entry was “inactive”.

For `CC1=CC(C)(C)Nc2ccccc21`, the Potency result is “inactive”. With `C=CCOC(=O)CC(C)C`, the Potency result was “inactive”.

With `NC(N)=S`, the Potency entry was “inactive”. Next, `C=CC[N+](C)(C)CC=C`: “inactive”; `Cc1ccncc1`: “inactive”. Consider `Oc1ccc(O)cc1`, for which the Potency result was “inactive”.

For the origin of these results see PubChem BioAssay (Tox21).
